Source: ChEMBL document CHEMBL3988442, “University of Dundee, Small-Polar-MMV Screening Library” (2021)
Hit rate of the full screen: of about 48,000 compounds, about 13,000 (27%) showed an effect of 50% or more. Some of the results follow.

What follows are compounds tested on Wolbachia pipientis (assay: Anti-Wolbachia Cell-Based Screen). Conditions: 5 µM.
Type: functional
Set-up: scale not given: in the data most compounds retested in dose-response had high values
`CCCN1CC(C(=O)Nc2ccccn2)CC1=O` (centres undefined) was tested, and the “Percent Effect” value was -15.01%.
`Cc1nccn1CCC1CCN(C(=O)C2CC3(CCNCC3)CN2)CC1` (centres undefined) was tested, and the “Percent Effect” value was 104.8%.
For `CCn1cnnc1CNC(=O)N1CCN(Cc2ccco2)CC1`, the “Percent Effect” value was 145.2%.
With `CN(Cc1ccccc1)CC1(O)CCCN(CC(C)(C)C)C1=O` (centres undefined) the “Percent Effect” value was 2.381%.
In the case of `Cl.c1cnc2[nH]c(C3CCCNC3)c(CN3CCCOCC3)c2c1` (centres undefined), the “Percent Effect” value is reported as 94%.
`COCc1cc(N(C)Cc2ccccn2)nc(C(C)(C)C)n1` was tested, and the “Percent Effect” value was -4.697%.
In the case of `CNC(=O)[C@@]12CCO[C@@H]1CCN(S(=O)(=O)c1ccccc1C)C2`, the “Percent Effect” value is reported as -56.15%.
`O=C(c1cccc2[nH]ncc12)N1CCCC1c1noc(C2CC2)n1` (centres undefined) was tested, and the “Percent Effect” value was -9.191%.
For `Cn1c(=O)[nH]c(=O)n2c(CC(=O)Nc3c(Cl)cccc3Cl)cnc12`, the “Percent Effect” value was 100.8%.
For `Cc1ccc(CN(Cc2cccnc2)C2CC(C)(C)NC(C)(C)C2)s1.O=C(O)CC(O)(CC(=O)O)C(=O)O`, the “Percent Effect” value was 9.465%.
For `O=C1CC(NS(=O)(=O)N2CCOCC2)CN1Cc1ccccc1` (centres undefined), the “Percent Effect” value was 1.886%.
For `CC(Nc1ccn(CCS(C)(=O)=O)n1)c1ccc(C#N)cc1` (centres undefined), the “Percent Effect” value was -8.389%.
`Cc1cc(C)c(C(=O)N[C@H](C(N)=O)c2ccccc2)c(=O)[nH]1` was tested, and the “Percent Effect” value was 4.18%.
In the case of `CN(C)C(=O)NC[C@H]1OC[C@@H]2CCN(Cc3ccoc3)C[C@@H]21`, the “Percent Effect” value is reported as -34.99%.
`CC(=O)NCC(=O)N1CCCC2(CCC(=O)N(CCc3c[nH]cn3)C2)C1` (centres undefined) was tested, and the “Percent Effect” value was 7.336%.
In the case of `Cc1ncnc2c1CCN(C(=O)c1cccn1C)CC2`, the “Percent Effect” value is reported as -19.88%.
`O=C(NCCCC(=O)N1Cc2ccccc2C1)NCc1nccs1` was tested, and the “Percent Effect” value was -8.527%.
`CN1CCN(CCO)C(=O)C12CCN(c1nccs1)CC2` was tested, and the “Percent Effect” value was 3.933%.
In the case of `Cc1ccc(S(=O)(=O)Nc2cnn(C3CCOCC3)c2)cc1C`, the “Percent Effect” value is reported as 113.9%.
In the case of `N#Cc1ccc(NCCC2CCN(CC(F)(F)F)CC2)nc1`, the “Percent Effect” value is reported as -12.29%.
With `CCC(C)[C@H](NC(=O)c1cc(Br)ccc1-n1cnnn1)C(=O)OC` (some centres undefined) the “Percent Effect” value was 6.622%.
For `CCCN(Cc1ccccc1O)C(=O)Nc1cnn(CCOC)c1`, the “Percent Effect” value was -1.283%.
For `CCn1nnnc1-c1cccc(NC(N)=O)c1`, the “Percent Effect” value was 11.47%.
For `CN1C[C@@H](C(=O)NC(C)(C)C)[C@@]2(COc3ccc(F)cc3C2=O)C1`, the “Percent Effect” value was 107.1%.
For `CSc1ncccc1C(=O)NCc1ccc(CS(=O)(=O)NC(C)C)cc1`, the “Percent Effect” value was 2.17%.
In the case of `CCc1cccc(OC2CN(C(=O)[C@@H](N)CCSC)C2)c1`, the “Percent Effect” value is reported as 3.54%.
In the case of `COc1ccc(CC(=O)N2CCCC2Cn2cccn2)cc1F` (centres undefined), the “Percent Effect” value is reported as 2.407%.
`CC(C)CCN(C)Cn1ncc2cn(-c3ccccc3)nc2c1=O` was tested, and the “Percent Effect” value was 5.11%.
`CC(=O)N[C@@H](C)C(=O)NCc1cccnc1Oc1ccccc1F` was tested, and the “Percent Effect” value was -9.866%.
`CCN(Cc1cccc(C(N)=O)c1)c1ccccc1` was tested, and the “Percent Effect” value was 7.168%.
With `O=S(=O)(Nc1c(F)cccc1N1CCCC1)c1cncc(F)c1` the “Percent Effect” value was -6.105%.
For `Cc1nc(Cn2c3c(ccc2=O)CCN(CC2CC2)CC3)cs1.O=C(O)C(F)(F)F.O=C(O)C(F)(F)F`, the “Percent Effect” value was 7.996%.
With `O=C(c1ccn(-c2ccc(F)cc2)n1)N1CCCC(n2ccnc2)C1` (centres undefined) the “Percent Effect” value was 97.03%.
With `CCc1c(C)nn(C)c1NC(=O)N1CCCOC(Cn2cccn2)C1` (centres undefined) the “Percent Effect” value was -2.471%.
For `COCCOCCNC(=O)N1CCc2c(F)ccc(F)c2C1`, the “Percent Effect” value was -0.5371%.
With `CCC(CC)c1cc(CNC(=O)N2CCOCC2CC)on1` (centres undefined) the “Percent Effect” value was 8.113%.
`Cc1cc2c(N3CCCC(OCc4cccnc4)C3)ncnc2s1` (centres undefined) was tested, and the “Percent Effect” value was 0.4664%.
`Cc1ccccc1S(=O)(=O)NC(=O)C1(c2cccc(Cl)c2)CC1` was tested, and the “Percent Effect” value was 3.29%.
`Cc1nnc(N2CCC(CNC(=O)OC(C)(C)C)CC2)c(C#N)c1C` was tested, and the “Percent Effect” value was -3.272%.
`CCc1cnc(N2C[C@H]3C[C@H](C(=O)NC)[C@@H](C2)O3)nc1` was tested, and the “Percent Effect” value was 2.577%.
With `COc1ccc(-n2ncc(C(C)NC3CCSCC3)c2C)cc1` (centres undefined) the “Percent Effect” value was -4.294%.
In the case of `C=C(C)COc1cccc(C(=O)N2CCC(O)(c3ccccc3)CC2)c1`, the “Percent Effect” value is reported as -7.065%.
In the case of `Cc1cccc2c1OCCCC2NCc1nnc2n1CCCCC2` (centres undefined), the “Percent Effect” value is reported as -7.858%.
For `CN(C)c1cc(C2CCCN(C(=O)c3ccc(=O)[nH]n3)C2)ccn1` (centres undefined), the “Percent Effect” value was 139.8%.
`CC(C)CC1(C(=O)NCCc2nncn2C2CC2)CCC1` was tested, and the “Percent Effect” value was -4.64%.
With `Cc1ccc(NCc2ccc(C#N)cc2)cc1-n1cnnn1` the “Percent Effect” value was 10.93%.
With `Cc1nc(NC(=O)NC2CC(=O)N(C)C2)nn1C(C)C` (centres undefined) the “Percent Effect” value was -15.27%.
In the case of `COc1cccc(-c2noc3c2CN(c2ncnc4c2CCC4)CC3)c1`, the “Percent Effect” value is reported as -1.898%.
In the case of `CCOC1CCN(CCc2nc(-c3cccc(Cl)c3)no2)CC1`, the “Percent Effect” value is reported as 9.803%.
For `CC(C)C[C@H](N)C(=O)N1CC2(CCNCC2)c2cc(Cl)ccc21.Cl.Cl`, the “Percent Effect” value was 115.3%.
In the case of `O=C(c1cccc(S(=O)(=O)NCCc2ccccn2)c1)N1CCOCC1`, the “Percent Effect” value is reported as -3.428%.
In the case of `COc1ccc(CNC2CCc3ncnn3C2)cc1OCCCC#N` (centres undefined), the “Percent Effect” value is reported as 100.9%.
With `CC(O)CN1CCC(CNCc2cccc(OC(C)C)c2)CC1` (centres undefined) the “Percent Effect” value was -7.306%.
In the case of `CCOc1ccnc(NCc2nc(C)cc(=O)[nH]2)n1`, the “Percent Effect” value is reported as 1.629%.
With `CC(=O)c1cc(CN2C[C@@H](CN3CCCC3)[C@@H](CO)C2)n(C)c1` the “Percent Effect” value was 0.4917%.
For `CC1CN(C(=O)c2sccc2Br)CCO1` (centres undefined), the “Percent Effect” value was 5.426%.
With `Cc1nn(C)c(C)c1CN(Cc1cccn1-c1cccnc1)C(C)C` the “Percent Effect” value was -3.784%.
`CC(C)NC(=O)c1n[nH]c(-n2cnnc2)n1` was tested, and the “Percent Effect” value was -2.794%.
`CC[C@@H]1N(Cc2ccc(C)o2)CCC[C@]12CCC(=O)N2CCOC.O=C(O)C(F)(F)F` was tested, and the “Percent Effect” value was 120.4%.
In the case of `O=C(O)C(F)(F)F.O=C(c1ccnnc1)N1C[C@H](Oc2ccccn2)[C@H]2OCCC[C@H]21`, the “Percent Effect” value is reported as 96.83%.
With `COCC(=O)N1CC[C@]2(O)CCN(Cc3cccnc3OC)C[C@@H]2C1` the “Percent Effect” value was 17.33%.
With `Cc1nc(CN2C(=O)COC3(CCN(Cc4ccco4)CC3)C2C)cs1.O=C(O)C(F)(F)F` (centres undefined) the “Percent Effect” value was -6.139%.
`O=C(NC1COC2(CCN(CC3CCC3)CC2)C1)c1ccccn1.O=C(O)C(F)(F)F` (centres undefined) was tested, and the “Percent Effect” value was 9.161%.
`O=C(O)C(F)(F)F.O=C1NCC[C@]12CN(CC1CCOCC1)C[C@H]2c1ccccc1` was tested, and the “Percent Effect” value was 108.1%.
For `COC1CCN(Cc2csc(C(C)C)n2)CC1`, the “Percent Effect” value was -2.369%.
In the case of `CN1CC2(CCN(C(=O)C3CCC3)CC2)COc2ccccc2S1(=O)=O`, the “Percent Effect” value is reported as 97.81%.
In the case of `CN(C)c1ncnc2c1CCN(c1cccc(F)c1)CC2`, the “Percent Effect” value is reported as -12.67%.
`Cl.Cl.NCC(=O)N1CCCC(c2ccnc(Nc3cnccn3)n2)C1` (centres undefined) was tested, and the “Percent Effect” value was 138.9%.
`Cc1cc(NCc2cc3n(n2)CCCN(C(=O)C2CCC2)C3)nc(N)n1` was tested, and the “Percent Effect” value was 111.3%.
For `Cc1ncc2c(n1)CCCC2NC(=O)c1ccccc1Cn1cncn1` (centres undefined), the “Percent Effect” value was -4.956%.
In the case of `CN(C)CC(=O)N1CCC2(CC1)CN(Cc1cccnc1)C(=O)CO2`, the “Percent Effect” value is reported as 109.2%.
For `CN(CCCc1cnn(C)c1)C(=O)C1COc2ccccc2C1` (centres undefined), the “Percent Effect” value was -12.29%.
With `CC(C)(NC(=O)Nc1cnn(CC2CCCO2)c1)c1nccs1` (centres undefined) the “Percent Effect” value was -5.14%.
`CC(C)(C)CCS(=O)(=O)NCCc1csc(N2CCCC2)n1` was tested, and the “Percent Effect” value was -17.7%.
In the case of `O=C(NCCCC(=O)N1Cc2ccccc2C1)NCc1cccnc1`, the “Percent Effect” value is reported as 2.963%.
In the case of `CCNC(=O)C1CCN(Cn2nc(-c3ccc(F)cc3)oc2=O)CC1`, the “Percent Effect” value is reported as 109.5%.
For `COCCNC(=O)NC(c1ccccc1)c1ccccc1OC` (centres undefined), the “Percent Effect” value was 3.321%.
In the case of `CN(C)C(=O)C1CN(c2ncccn2)CCN1C` (centres undefined), the “Percent Effect” value is reported as 84.43%.
With `CN(C)S(=O)(=O)N1CCC2(CC1)CC(Oc1ccccn1)CO2.O=C(O)C(F)(F)F` (centres undefined) the “Percent Effect” value was -11.89%.
With `Cc1cnn(C2CN(Cc3nnc(Cc4ccccc4)o3)C2)c1` the “Percent Effect” value was -8.725%.
With `CC(C)c1nc(C2CCCN(C(=O)CCCn3cccn3)C2)no1` (centres undefined) the “Percent Effect” value was 95.04%.
With `Cn1cccc1C(=O)Nc1cc(F)ccc1OCC1CCCO1` (centres undefined) the “Percent Effect” value was -3.687%.
For `N#CC1(C(=O)N2Cc3cc(-c4cc[nH]n4)ccc3C2c2cnco2)CC1` (centres undefined), the “Percent Effect” value was -31.27%.
With `O=C1NCCCCC1Sc1ccccc1F` (centres undefined) the “Percent Effect” value was 86.32%.
`N#Cc1ccnc(N2CCN(Cc3cccc(F)c3)CC2)c1` was tested, and the “Percent Effect” value was 16.74%.
For `CCOc1cccnc1C(=O)N1CCCN(c2nc(C)cs2)CC1`, the “Percent Effect” value was 4.223%.
For `N#Cc1ccc(NCCCOCC2CCOC2)c(F)c1` (centres undefined), the “Percent Effect” value was -19.41%.
For `CCc1nc(CCNC(=O)NC2CC2)sc1C`, the “Percent Effect” value was 2.732%.
In the case of `COc1cccc(Cn2ncc(N(C)CCc3ccccc3)cc2=O)c1`, the “Percent Effect” value is reported as -17.12%.
`COCCC(=O)N1CCC(c2noc3nc(C)cc(C(F)(F)F)c23)CC1` was tested, and the “Percent Effect” value was 3.825%.
`CCC(CO)N(Cc1cccc(O)c1)Cc1ccccc1C` (centres undefined) was tested, and the “Percent Effect” value was -1.955%.
For `CN(C)C(=O)CN1CC[C@H]2CN(C3CCOCC3)C[C@@H]2C1=O.O=C(O)C(F)(F)F`, the “Percent Effect” value was -33.67%.
`CC(C)N1CCC(CC(=O)NCC2OCCc3ccccc32)CC1` (centres undefined) was tested, and the “Percent Effect” value was -17.34%.
With `Cc1cc(CN2CCC(CNC(=O)c3noc4c3CCCC4)C2)[nH]n1` (centres undefined) the “Percent Effect” value was -1.453%.
`CC(CN1CCOCC1)NCc1nncn1C1CCCCC1` (centres undefined) was tested, and the “Percent Effect” value was -12.38%.
In the case of `Cc1nc(CN(C)C2CCN(Cc3ccc4c(c3)CCC4)C2)no1` (centres undefined), the “Percent Effect” value is reported as 94.75%.
For `Cn1cc(CN2CCOC(CCNC(=O)c3ccsc3)C2)cn1` (centres undefined), the “Percent Effect” value was -1.141%.
With `CCNS(=O)(=O)C1CCN(C(=O)c2ccc(CC)o2)C1` (centres undefined) the “Percent Effect” value was 1.453%.
For `O=C(NCC[S+]([O-])c1ccccc1)c1ccc2[nH]c(=O)[nH]c2c1` (centres undefined), the “Percent Effect” value was 103.1%.
For `O=C(NCCOc1ccc2c(c1)OCO2)N1CCCC(CO)C1` (centres undefined), the “Percent Effect” value was 85.49%.
In the case of `O=C(COc1ccccc1C(F)(F)F)NCCNC(=O)c1ccccc1`, the “Percent Effect” value is reported as -6.371%.
`c1cnnc(N2CCCC2CNc2nc3ccccc3o2)c1` (centres undefined) was tested, and the “Percent Effect” value was 0.7954%.
In the case of `CC(C)c1nc(S(=O)(=O)N2CCSc3ccccc32)c[nH]1`, the “Percent Effect” value is reported as -4.998%.
With `CCOC(=O)c1ccc(CNC(=O)c2ccc(C)nc2)o1` the “Percent Effect” value was 18.5%.
